Measurements: PubChem BioAssay (NCATS)
Results filed as inconclusive are left out. Calls of active or inactive are those of the source. Unless noted, calls follow the shape of the dose curve; as a rule, active = well fitted curve in the direction sought with a large enough effect; inconclusive = small, poorly fitted or top-dose-only effect, or another doubt; inactive = no such curve, though single readings can be large; an effect the other way counts as inactive or inconclusive.

Key:
[1] = molecular target: M-phase phosphoprotein 8 (Homo sapiens) (UniProt Q99549); assay: qHTS Validation Assay for Inhibitors for MPP8 Chromodomain Interactions with Methylated Histone Tails (AID 488949); also: nearly all actives have a fitted effect of over 55% in size; also: potency is read from the fitted curve at half-maximal effect
Outline: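 Chemiluminescent proximity assay: histidine-tag capture via nickel acceptor beads, biotin peptide via streptavidin donor beads. Protein and peptide each at 50 nM, pH 7.4, with 30 min incubations at room temperature for complex formation, compound exposure and bead binding.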

[2] = molecular target: Chromobox protein homolog 1 (Homo sapiens) (UniProt P83916); assay: qHTS Validation Assay for Inhibitors of HP1-beta Chromodomain Interactions with Methylated Histone Tails (AID 488953); also: nearly all actives have a fitted effect of over 50% in size; also: potency is read from the fitted curve at half-maximal effect
Outline: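 Compounds pinned into a preassembled complex of HP1-beta and trimethyl-K9 histone H3(1-18) biotin peptide (50 nM each; PBS pH 7.4, 0.01% Tween-20). After 30 min, bead-based AlphaScreen detection followed.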

[3] = molecular target: Methanococcus maripaludis chaperonin (MmCpn) (UniProt Q6LX38); assay: High-Throughput Screening for Modulators of Cytosolic Chaperonin Activity: MmCpn Primary Screen (AID 488978); also: 0% is about no effect
Outline: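 HTRF readout (320 nm excitation, 590/665 nm emission) of ADP generated by 50 nM MmCpn hydrolysing 30 uM ATP during 10 min at 37C; compound preincubated 5 min RT.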

[4] = molecular target: Transient receptor potential cation channel subfamily V member 1 (Homo sapiens) (UniProt Q8NER1); assay: HTS Assay for Compounds that Act as Enhancers of the Vanilloid Receptor 1 (AID 488979); also: 0% is about no effect
Outline: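 TRPV1 cells loaded with Fluo-8 calcium dye; compound added and Ca2+ signal (ex 480/em 520 nm) followed 3 min, then capsaicin at EC20 added and read 2 more min to detect enhancement.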

[5] = molecular target: Thyrotropin receptor (Homo sapiens) (UniProt P16473); assay: qHTS Assay for Antagonists of the Thyroid Stimulating Hormone Receptor (AID 488980); also: series mostly up to about 58 µM; 0% is about no effect
Outline: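 Inhibition of TSH-stimulated cAMP accumulation was quantified by homogeneous time-resolved FRET in TSHR-transfected HEK293 cells. Agonist: TSH, 4 nM final (EC80).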

[6] = molecular target: D(1A) dopamine receptor (Homo sapiens) (UniProt P21728); assay: HTS Assay for Allosteric Agonists of the Human D1 Dopamine Receptor: Primary Screen for Agonists (AID 488981); also: 0% is about no effect
Outline: (§1)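 Tetracycline-induced HEK293 Trex D1 cells with forced coupling to calcium, loaded with no-wash calcium dye; kinetic fluorescence read 180 s after compound addition for agonism, then a further 180 s after an EC20 dopamine challenge for potentiation.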

[7] = molecular target: D(1A) dopamine receptor (Homo sapiens) (UniProt P21728); assay: HTS Assay for Allosteric Agonists of the Human D1 Dopamine Receptor: Primary Screen for Potentiators (AID 488982); also: 0% is about no effect
Outline: as §1

[8] = molecular target: D(1A) dopamine receptor (Homo sapiens) (UniProt P21728); assay: HTS Assay for Allosteric Agonists of the Human D1 Dopamine Receptor: Primary Screen for Antagonists (AID 488983);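 also: calcium flux response to an EC80 dopamine challenge measured with no-wash dye; % is scaled to controls: 0 for no effect and ±100 for the full control effect; nearly all actives have a fitted effect of over 65% in size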
Outline: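 In this primary screen, compounds are applied to calcium-dye-loaded HEK293 T-REx cells with force-coupled D1 expression induced overnight at 30 C. An EC80 of dopamine follows the 180 s compound phase, and calcium is monitored for a further 180 s.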

[9] = molecular target: ATP-dependent 6-phosphofructokinase (Trypanosoma brucei brucei) (UniProt O15648); assay: qHTS Assay to Find Inhibitors of T. brucei phosphofructokinase: hit validation (AID 492961);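 also: luminescence reports ADP formed as PFK phosphorylates fructose-6-phosphate with ATP; series mostly up to about 51 µM; % is scaled to controls: 0 for no effect and ±100 for the full control effect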
Outline: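 Compounds titrated; %activity normalized to 0x and 1x enzyme controls, curve-fitted. Readout: ADP-Glo luminescence after 45 min room-temperature reaction of 1.25 nM PFK, 0.1 mM ATP, 0.5 mM F6P, pH 8.0.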

[10] = molecular target: ATPase family AAA domain-containing protein 5 (Homo sapiens) (UniProt Q96QE3); assay: Validation screen for small molecules that inhibit ELG1-dependent DNA repair in human embryonic kidney (HEK293T) cells expressing luciferase-tagged ELG1 (AID 493107); also: nearly all actives have a fitted effect of over 70% in size; also: potency is read from the fitted curve at half-maximal effect
Outline: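 Compounds reducing 5-fluorouridine-driven ELG1-luciferase signal in HEK293T cells were scored; exposure lasted 16 hr at 37 °C with luminescence detected via ONE-Glo.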

[11] = molecular target: Thyrotropin-releasing hormone receptor (Homo sapiens) (UniProt P34981); assay: qHTS for Small Molecule Agonists and Allosteric Enhancers of Human TRH Receptor: Validation Screen for Agonists (AID 493127;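 active = calcium activation more than 3 SD above the typical response in the agonist read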;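 also: intracellular calcium rise by fluo-8 fluorescence before TRH EC20 addition; 0% is about no effect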); conditions: TRH receptor agonist cell assay; at 2 µM; stronger effect = higher value
Outline: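 Kinetic fluorescence assay of agonist-induced calcium release: overnight-plated TRHR cells, room-temperature fluo-8 loading, baseline then compound addition with per-second reads.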

[12] = Nrf2 qHTS screen for inhibitors: Validation (AID 493153; active = well fitted inhibition curve with a large enough effect in the main read-out, with a control signal flat, not every such curve was filed as active); conditions: Potency: luciferase luminescence; viability change: measured here: cytotoxicity max response
Outline: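 In this counterscreened reporter format, each well gives two signals: CellTiter-Fluor fluorescence for cytotoxicity and ARE-luciferase luminescence for Nrf2 function. A549 ARE_Fluc cells in 5% FBS OPTI-MEM were exposed to compound titrations for 18-24 h.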

[13] = qHTS for Inhibitors of Cell Surface uPA Generation: Validation Assay (AID 493164);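 also: RAW 264.7 macrophage cells exposed to compound for 18 h; 0% is about no effect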
Outline: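 Compounds are titrated over seven points (2.45 nM–38.3 uM final) onto pre-plated RAW 264.7 cells and incubated for 18 h. Retained intracellular ATP, measured with ATP-Lite, indicates blocked lethal factor entry.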

[14] = molecular target: Galactokinase (Homo sapiens) (UniProt P51570); assay: qHTS Validation Assay for Inhibitors of Human Galactokinase (GALK) (AID 493189); also: 0% is about no effect
Outline: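 Enzyme activity is inferred from ATP consumption: human GALK phosphorylates galactose (100 uM) using 35 uM ATP for 1 h at room temperature, and luciferase-based Kinase-Glo Plus reports unconsumed ATP.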

[15] = Validation screen for small molecules that induce DNA re-replication in SW480 colon adenocarcinoma cells (AID 504364); also: 0% is about no effect
Outline: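 Hoechst-stained SW480 nuclei, imaged at 405 nm excitation after 48 hr compound exposure, were counted for elevated DNA content as the re-replication signal.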

[16] = molecular target: Peptidyl-prolyl cis-trans isomerase NIMA-interacting 1 (Homo sapiens) (UniProt Q13526); assay: qHTS Validation Assay to Find Inhibitors of Pin1 (AID 504536; active = well fitted inhibition curve with a large enough effect in the polarisation, with a control signal flat, not every such curve was filed as active; the % refers to the polarisation;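 also: 0% = full Pin1 enzyme wells and -100% = no-enzyme wells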)
Outline: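 Fluorescence polarization competition: compounds (titration) displace HiFluor-488-labeled Pin1-1b peptide from Pin1 (0.3 uM final) in pH 7.5 HEPES buffer with DTT, 10 min at room temperature; %Activity normalized to no-enzyme wells, curves fitted.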

[17] = molecular target: Phosphoglycerate kinase, glycosomal (Trypanosoma brucei brucei) (UniProt P07378); assay: qHTS Validation Assay to Find Inhibitors of Phosphoglycerate Kinase (AID 504547);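 also: control wells lack PGK and mark full inhibition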
Outline: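 Compounds are pinned into the substrate/PGK mixture, and GAPDH (100nM final) is added to start the reaction by producing 1,3-BPG. After 60 minutes at room temperature, Kinase-Glo Plus is added and luminescence is measured 10 minutes later.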

[18] = molecular target: phosphoglycerate mutase (Leishmania major) (UniProt Q4Q090); assay: qHTS Validation Assay to Find Inhibitors of Phosphoglycerate Mutase (AID 504548); also: series mostly up to about 58 µM; % is scaled to controls: 0 for no effect and ±100 for the full control effect
Outline: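 Lm PGAM 1.25nM final; 100 mM TEA pH 7.6, 5 mM MgCl2, 0.01% Tween-20; 45 min RT; Kinase-GloPlus, 10 min; end-point luminescence. Enzyme-free wells as negative controls.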

[19] = molecular target: Ubiquitin carboxyl-terminal hydrolase 1 (Homo sapiens) (UniProt O94782); assay: Inhibitors of USP1/UAF1: Pilot qHTS (AID 504865); also: nearly all actives have a fitted effect of over 35% in size; also: potency is read from the fitted curve at half-maximal effect
Outline: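 Enzyme-free wells gave the negative control, while test wells held 1nM USP1/UAF1 preincubated with compound for 15 min at room temperature. Ub-Rho at 150nM final started the reaction, and fluorescence at 480/540 nm was recorded kinetically.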

Sequence of Galactokinase (Homo sapiens) (P51570 whole entry, looked up): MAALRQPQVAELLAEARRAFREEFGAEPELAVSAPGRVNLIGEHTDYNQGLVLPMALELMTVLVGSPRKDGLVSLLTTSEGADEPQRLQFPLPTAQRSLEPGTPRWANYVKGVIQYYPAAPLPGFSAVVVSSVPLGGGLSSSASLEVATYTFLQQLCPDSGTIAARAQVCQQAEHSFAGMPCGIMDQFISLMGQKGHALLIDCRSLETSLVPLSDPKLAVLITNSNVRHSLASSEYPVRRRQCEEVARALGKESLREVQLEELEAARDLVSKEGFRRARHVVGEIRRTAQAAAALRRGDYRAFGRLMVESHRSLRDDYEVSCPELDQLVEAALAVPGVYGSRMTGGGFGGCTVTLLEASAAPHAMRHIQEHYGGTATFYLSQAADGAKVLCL
Sequence of Peptidyl-prolyl cis-trans isomerase NIMA-interacting 1 (Homo sapiens) (Q13526 whole entry, looked up): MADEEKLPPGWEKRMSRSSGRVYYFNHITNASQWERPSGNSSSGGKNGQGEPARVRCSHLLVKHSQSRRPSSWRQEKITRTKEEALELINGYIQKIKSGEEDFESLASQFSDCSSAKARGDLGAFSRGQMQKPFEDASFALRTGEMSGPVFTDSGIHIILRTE
Sequence of Phosphoglycerate kinase, glycosomal (Trypanosoma brucei brucei) (P07378 whole entry, looked up): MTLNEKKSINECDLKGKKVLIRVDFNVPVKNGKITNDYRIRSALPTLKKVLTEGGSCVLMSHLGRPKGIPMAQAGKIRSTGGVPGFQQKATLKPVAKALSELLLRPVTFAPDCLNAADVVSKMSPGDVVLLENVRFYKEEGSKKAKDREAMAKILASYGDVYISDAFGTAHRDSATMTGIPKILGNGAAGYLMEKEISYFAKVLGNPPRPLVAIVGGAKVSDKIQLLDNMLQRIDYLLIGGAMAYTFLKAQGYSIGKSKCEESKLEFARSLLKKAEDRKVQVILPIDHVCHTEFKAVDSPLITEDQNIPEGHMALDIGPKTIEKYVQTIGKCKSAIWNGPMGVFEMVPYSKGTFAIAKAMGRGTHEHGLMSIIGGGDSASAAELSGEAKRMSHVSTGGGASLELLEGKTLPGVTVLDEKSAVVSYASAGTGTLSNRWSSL
Sequence of Ubiquitin carboxyl-terminal hydrolase 1 (Homo sapiens) (O94782 whole entry, looked up): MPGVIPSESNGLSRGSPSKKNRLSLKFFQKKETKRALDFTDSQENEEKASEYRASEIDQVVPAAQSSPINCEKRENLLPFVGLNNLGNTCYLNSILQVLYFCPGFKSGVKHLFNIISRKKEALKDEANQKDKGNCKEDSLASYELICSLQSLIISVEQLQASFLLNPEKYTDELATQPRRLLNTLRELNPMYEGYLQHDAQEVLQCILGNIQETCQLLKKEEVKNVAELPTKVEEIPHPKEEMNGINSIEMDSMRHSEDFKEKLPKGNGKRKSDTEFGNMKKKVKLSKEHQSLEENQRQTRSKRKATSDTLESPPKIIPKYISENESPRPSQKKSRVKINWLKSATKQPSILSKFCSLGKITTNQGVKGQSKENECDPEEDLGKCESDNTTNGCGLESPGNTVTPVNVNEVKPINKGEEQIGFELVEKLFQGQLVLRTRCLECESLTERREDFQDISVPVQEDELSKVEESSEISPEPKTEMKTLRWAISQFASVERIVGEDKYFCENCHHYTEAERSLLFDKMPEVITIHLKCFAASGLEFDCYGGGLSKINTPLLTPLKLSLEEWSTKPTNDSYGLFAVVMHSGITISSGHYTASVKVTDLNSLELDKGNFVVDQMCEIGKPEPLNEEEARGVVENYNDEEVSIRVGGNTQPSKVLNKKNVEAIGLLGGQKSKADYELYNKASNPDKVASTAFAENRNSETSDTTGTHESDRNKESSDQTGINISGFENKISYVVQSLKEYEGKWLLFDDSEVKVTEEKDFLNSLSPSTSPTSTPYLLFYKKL
Sequence of phosphoglycerate mutase (Leishmania major) (Q4Q090 1-553): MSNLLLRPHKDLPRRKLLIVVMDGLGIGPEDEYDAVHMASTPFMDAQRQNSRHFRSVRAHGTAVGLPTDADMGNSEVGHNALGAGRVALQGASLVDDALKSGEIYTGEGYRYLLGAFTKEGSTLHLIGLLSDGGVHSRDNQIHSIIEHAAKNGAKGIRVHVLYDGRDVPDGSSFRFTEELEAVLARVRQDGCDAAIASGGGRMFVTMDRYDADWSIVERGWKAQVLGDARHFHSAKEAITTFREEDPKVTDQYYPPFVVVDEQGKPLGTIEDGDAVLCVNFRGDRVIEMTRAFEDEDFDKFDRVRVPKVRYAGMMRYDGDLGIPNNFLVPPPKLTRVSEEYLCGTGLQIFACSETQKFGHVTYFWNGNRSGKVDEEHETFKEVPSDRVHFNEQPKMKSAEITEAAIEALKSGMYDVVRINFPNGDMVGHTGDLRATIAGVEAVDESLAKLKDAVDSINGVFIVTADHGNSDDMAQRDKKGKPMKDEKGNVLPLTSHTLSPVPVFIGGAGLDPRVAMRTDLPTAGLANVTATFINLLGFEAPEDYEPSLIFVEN
Sequence of Transient receptor potential cation channel subfamily V member 1 (Homo sapiens) (Q8NER1 whole entry, looked up): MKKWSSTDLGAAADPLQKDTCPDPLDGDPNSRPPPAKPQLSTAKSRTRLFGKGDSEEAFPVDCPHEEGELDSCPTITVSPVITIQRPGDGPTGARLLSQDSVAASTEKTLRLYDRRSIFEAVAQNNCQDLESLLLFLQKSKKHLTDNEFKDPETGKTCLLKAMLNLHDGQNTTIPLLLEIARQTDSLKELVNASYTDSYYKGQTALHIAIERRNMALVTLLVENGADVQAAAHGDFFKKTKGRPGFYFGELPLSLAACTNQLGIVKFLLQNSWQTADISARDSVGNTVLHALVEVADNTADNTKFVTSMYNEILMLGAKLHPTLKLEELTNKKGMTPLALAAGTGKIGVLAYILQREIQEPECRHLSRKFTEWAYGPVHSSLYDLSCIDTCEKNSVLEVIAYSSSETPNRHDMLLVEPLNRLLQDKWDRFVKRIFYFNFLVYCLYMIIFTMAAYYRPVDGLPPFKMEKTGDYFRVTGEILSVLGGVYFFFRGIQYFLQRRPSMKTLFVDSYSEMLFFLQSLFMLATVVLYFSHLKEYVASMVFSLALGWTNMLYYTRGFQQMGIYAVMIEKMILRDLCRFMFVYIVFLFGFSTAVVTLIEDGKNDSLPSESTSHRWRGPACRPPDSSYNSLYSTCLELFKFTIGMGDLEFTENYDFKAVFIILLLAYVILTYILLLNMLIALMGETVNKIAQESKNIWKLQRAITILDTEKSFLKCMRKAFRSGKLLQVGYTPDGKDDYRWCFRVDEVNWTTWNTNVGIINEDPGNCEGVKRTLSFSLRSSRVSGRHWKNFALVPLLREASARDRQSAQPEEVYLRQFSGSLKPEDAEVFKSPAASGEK
Sequence of Thyrotropin receptor (Homo sapiens) (P16473 whole entry, looked up): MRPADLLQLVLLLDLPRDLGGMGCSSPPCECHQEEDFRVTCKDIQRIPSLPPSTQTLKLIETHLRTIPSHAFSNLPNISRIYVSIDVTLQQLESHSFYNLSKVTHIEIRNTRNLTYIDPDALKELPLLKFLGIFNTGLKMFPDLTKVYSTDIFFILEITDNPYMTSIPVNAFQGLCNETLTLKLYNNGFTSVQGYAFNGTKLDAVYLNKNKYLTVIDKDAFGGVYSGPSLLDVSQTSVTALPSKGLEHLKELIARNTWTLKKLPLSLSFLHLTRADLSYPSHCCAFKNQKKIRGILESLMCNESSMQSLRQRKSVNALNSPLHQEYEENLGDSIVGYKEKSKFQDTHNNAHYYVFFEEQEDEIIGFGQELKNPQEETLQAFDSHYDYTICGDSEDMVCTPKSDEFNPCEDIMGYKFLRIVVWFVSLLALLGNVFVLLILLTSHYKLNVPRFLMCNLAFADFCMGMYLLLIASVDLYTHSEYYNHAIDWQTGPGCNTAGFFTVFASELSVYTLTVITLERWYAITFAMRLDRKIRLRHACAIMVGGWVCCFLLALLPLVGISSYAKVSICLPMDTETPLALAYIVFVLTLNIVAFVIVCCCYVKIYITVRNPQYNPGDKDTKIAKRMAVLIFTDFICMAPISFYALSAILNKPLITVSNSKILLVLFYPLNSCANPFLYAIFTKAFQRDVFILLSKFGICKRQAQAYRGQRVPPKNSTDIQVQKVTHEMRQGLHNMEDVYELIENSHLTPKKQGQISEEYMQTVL
Sequence of Methanococcus maripaludis chaperonin (MmCpn) (Q6LX38 1-543): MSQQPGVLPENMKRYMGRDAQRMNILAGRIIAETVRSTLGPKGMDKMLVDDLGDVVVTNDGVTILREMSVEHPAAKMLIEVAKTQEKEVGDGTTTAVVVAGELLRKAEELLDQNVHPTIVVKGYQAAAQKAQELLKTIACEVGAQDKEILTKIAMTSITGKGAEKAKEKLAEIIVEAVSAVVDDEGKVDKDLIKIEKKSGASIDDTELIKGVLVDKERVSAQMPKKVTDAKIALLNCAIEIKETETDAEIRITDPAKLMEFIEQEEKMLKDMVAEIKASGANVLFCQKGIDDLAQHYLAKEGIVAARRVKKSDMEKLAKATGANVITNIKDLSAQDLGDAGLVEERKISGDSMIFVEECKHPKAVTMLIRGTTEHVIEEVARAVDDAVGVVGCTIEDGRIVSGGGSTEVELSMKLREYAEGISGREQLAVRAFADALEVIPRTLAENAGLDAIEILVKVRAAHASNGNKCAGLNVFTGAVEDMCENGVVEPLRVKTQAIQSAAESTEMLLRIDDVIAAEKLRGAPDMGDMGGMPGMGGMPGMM
Sequence of Chromobox protein homolog 1 (Homo sapiens) (P83916 whole entry, looked up): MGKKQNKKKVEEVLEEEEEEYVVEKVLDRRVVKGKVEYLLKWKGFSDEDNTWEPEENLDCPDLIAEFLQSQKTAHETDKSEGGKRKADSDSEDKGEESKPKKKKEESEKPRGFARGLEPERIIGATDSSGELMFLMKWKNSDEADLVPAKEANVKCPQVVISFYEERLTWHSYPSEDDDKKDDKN

CC(C)NCC(O)c1ccc(NS(C)(=O)=O)cc1 (stereo not drawn)
-6.97%: viability change [12]
inactive: Potency [1] | Potency [2] | outcome [3] | outcome [4] | outcome [5] | outcome [6] | outcome [7] | outcome [8] | Potency [9] | Potency [10] | activation [11] 0.875% | Potency [12] | outcome [13] | outcome [14] | outcome [15] | outcome [16] | Potency [17] | outcome [18] | Potency [19]

COc1cc([C@@H]2c3cc4c(cc3[C@H](O)[C@H]3COC(=O)[C@H]23)OCO4)cc(OC)c1OC
inactive: Potency [9]

CCCc1cc(C(N)=S)ccn1
inactive: Potency [9]

Cc1cccc(N(C)C(=S)Oc2ccc3ccccc3c2)c1
inactive: Potency [9]

Cc1oc(=O)oc1CN1CCN(c2cc3c(cc2F)c(=O)c(C(=O)O)c2n3C(C)S2)CC1 (stereo not drawn)
inactive: Potency [9]

CCN1CCCC1CNC(=O)c1cc(S(N)(=O)=O)ccc1OC (stereo not drawn)
7.94%: viability change [12]
inactive: Potency [1] | Potency [2] | outcome [3] | outcome [4] | outcome [5] | outcome [6] | outcome [7] | activation [11] 0.25% | Potency [12] | outcome [13] | outcome [14] | outcome [15] | outcome [16] | Potency [17] | outcome [18] | Potency [19]

Nc1nc(N)c2nc(CNc3ccc(C(=O)NC(CCC(=O)O)C(=O)O)cc3)cnc2n1 (stereo not drawn)
inactive: outcome [3] | outcome [4] | outcome [5] | outcome [6] | outcome [7] | outcome [8] | Potency [10] | activation [11] 1% | outcome [13] | outcome [14] | outcome [15] | outcome [18]

OCc1ccc(-c2nn(Cc3ccccc3)c3ccccc23)o1
4.14%: viability change [12]
active: Potency [1] 25.1 µM | Potency [2] 39.8 µM
inactive: outcome [3] | outcome [4] | outcome [5] | outcome [6] | outcome [7] | outcome [8] | Potency [10] | activation [11] 0.188% | Potency [12] | outcome [13] | outcome [14] | outcome [15] | outcome [16] | Potency [17] | outcome [18] | Potency [19]

Cc1ccc(S(=O)(=O)N[C@@H](Cc2ccccc2)C(=O)CCl)cc1
inactive: Potency [1] | Potency [2] | outcome [4] | outcome [5] | outcome [6] | outcome [7] | activation [11] 2.5% | outcome [13] | outcome [14] | outcome [15] | outcome [16] | Potency [17] | outcome [18]
active: Potency [10] 14.6 µM | Potency [19] 44.7 µM

COc1cc2nc(N3CCCN(C)CC3)nc(NC3CCN(Cc4ccccc4)CC3)c2cc1OC
inactive: Potency [1] | outcome [3] | outcome [6] | outcome [7] | outcome [8] | outcome [13] | outcome [16] | Potency [17] | outcome [18] | Potency [19]
active: Potency [10] 25.9 µM
